Measurements reported in the supplement of paper PMC10849652.
Of roughly 8,800 targets only a part is listed; those with a hit were picked by preference. About 0.5% of all pairs of compound and target were hits.

Experiments:
Assay in all cases: log2 fold change, soluble protein after heating vs DMSO (PISA); higher = thermal stabilisation; K562 lysate, 10 uM; active = over 0.2 and 3.5 SD of the protein, either way, in both replicates (recomputed)
[1] = compound: NCC(=O)Nc1ccc(-n2nc(C(F)(F)F)cc2-c2ccc3c(ccc4ccccc43)c2)cc1
How it was run: (§1)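 Quantification was by TMTpro 16plex LC-MS/MS with equalised channel sums, applied to the supernatant after 21,000xg for 90 min. Samples were crude K562 extract at 1 mg/mL protein in PBS pH 7.4 with 1 mM MgCl2, treated with 10 μM compound for 30 min, heated for 3 min across 48°C-58°C, pooled and brought to 0.5% NP-40 at 4°C. Values are log-two fold changes in thermal stability relative to solvent controls, from duplicates.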

[2] = compound: O=C(CCCCCCC(=O)Nc1ccccc1)NO [vorinostat]
How it was run: as §1

[3] = compound: O=C(O)c1ccc2c(c1)nc(Nc1cccc(Cl)c1)c1ccncc12 [silmitasertib]
How it was run: as §1

[4] = compound: O=C1NC(=O)C(c2cnc3ccccn23)=C1c1cn2c3c(cc(F)cc13)CN(C(=O)N1CCCCC1)CC2
How it was run: as §1

[5] = compound: c1cn2cc(-c3ccc4cn[nH]c4c3)nc(Nc3ccc(N4CCOCC4)cc3)c2n1 [entospletinib]
How it was run: as §1

Measured: log2 fold change

PCBP3 (UniProt P57721)
inactive: [1] 0.016 | [3] 0.001 | [4] -0.001 | [5] 0.016
active: [2] -0.371

PI4K2B (UniProt Q8TCG2)
inactive: [1] -0.038 | [2] -0.054 | [3] 0.041 | [4] 0.011 | [5] 0.014

PRPF38A (UniProt Q8NAV1)
inactive: [1] -0.059 | [2] -0.278 | [3] 0.03 | [4] 0.03 | [5] 0.055

PTMA (UniProt P06454)
Sequence of UniProt P06454 (P06454 whole entry, looked up): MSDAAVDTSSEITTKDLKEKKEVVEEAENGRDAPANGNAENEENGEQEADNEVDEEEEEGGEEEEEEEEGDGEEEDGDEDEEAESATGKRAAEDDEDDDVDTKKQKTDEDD
inactive: [1] -0.002 | [2] 0.093 | [3] -0.036 | [4] 0.023 | [5] -0.025

PLEKHF1 (UniProt Q96S99)
Sequence of UniProt Q96S99 (Q96S99 whole entry, looked up): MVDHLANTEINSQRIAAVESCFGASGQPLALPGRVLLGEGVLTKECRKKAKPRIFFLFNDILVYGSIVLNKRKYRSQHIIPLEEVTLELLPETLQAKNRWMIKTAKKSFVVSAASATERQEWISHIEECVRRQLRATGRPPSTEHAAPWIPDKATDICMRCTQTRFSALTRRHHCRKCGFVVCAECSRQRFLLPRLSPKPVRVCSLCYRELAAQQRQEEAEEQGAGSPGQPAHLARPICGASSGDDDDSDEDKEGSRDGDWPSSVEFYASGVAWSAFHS
active: [2] -0.272
inactive: [1] -0.019 | [3] 0.07 | [4] -0.014 | [5] 0.014

PRKACB isoform 2 (UniProt P22694)
inactive: [1] -0.014 | [2] -0.018 | [3] 0.054 | [4] 0.002 | [5] 0.042

PGGT1B (UniProt P53609)
inactive: [1] -0.038 | [2] 0.08 | [3] 0.109 | [4] -0.029 | [5] -0.054

PIK3CG (UniProt P48736)
Sequence of UniProt P48736 (P48736 whole entry, looked up): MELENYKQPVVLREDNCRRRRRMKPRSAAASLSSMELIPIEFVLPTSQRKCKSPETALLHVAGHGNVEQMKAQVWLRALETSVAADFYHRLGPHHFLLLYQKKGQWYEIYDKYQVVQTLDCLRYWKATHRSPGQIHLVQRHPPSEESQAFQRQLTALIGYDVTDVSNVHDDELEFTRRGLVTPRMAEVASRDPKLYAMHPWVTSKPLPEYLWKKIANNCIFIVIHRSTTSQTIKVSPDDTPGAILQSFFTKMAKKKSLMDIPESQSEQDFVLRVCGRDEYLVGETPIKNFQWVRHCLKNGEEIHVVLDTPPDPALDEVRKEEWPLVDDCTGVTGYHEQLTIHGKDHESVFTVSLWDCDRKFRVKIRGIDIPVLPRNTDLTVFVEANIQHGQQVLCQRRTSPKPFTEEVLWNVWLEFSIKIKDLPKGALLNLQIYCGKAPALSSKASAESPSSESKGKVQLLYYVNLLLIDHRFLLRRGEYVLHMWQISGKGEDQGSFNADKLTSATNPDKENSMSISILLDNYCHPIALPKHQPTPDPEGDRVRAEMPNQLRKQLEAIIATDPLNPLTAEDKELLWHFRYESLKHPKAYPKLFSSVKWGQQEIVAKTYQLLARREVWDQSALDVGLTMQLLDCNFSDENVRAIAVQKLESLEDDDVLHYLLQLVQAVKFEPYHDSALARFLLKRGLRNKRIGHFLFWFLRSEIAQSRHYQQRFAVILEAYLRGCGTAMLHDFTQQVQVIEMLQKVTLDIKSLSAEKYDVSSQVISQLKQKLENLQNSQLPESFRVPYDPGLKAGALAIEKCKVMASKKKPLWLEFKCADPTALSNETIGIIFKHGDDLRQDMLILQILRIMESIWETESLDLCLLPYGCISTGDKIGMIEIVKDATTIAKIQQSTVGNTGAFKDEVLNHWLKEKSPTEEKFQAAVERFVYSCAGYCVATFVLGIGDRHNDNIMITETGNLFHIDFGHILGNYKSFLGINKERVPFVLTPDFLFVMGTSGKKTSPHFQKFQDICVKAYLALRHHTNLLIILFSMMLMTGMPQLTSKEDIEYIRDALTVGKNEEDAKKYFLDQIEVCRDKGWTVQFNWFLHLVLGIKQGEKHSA
inactive: [1] -0.111 | [2] -0.037 | [3] 0.04 | [4] -0.027 | [5] -0.073

PPP1R8 (UniProt Q12972)
Sequence of UniProt Q12972 (Q12972 whole entry, looked up): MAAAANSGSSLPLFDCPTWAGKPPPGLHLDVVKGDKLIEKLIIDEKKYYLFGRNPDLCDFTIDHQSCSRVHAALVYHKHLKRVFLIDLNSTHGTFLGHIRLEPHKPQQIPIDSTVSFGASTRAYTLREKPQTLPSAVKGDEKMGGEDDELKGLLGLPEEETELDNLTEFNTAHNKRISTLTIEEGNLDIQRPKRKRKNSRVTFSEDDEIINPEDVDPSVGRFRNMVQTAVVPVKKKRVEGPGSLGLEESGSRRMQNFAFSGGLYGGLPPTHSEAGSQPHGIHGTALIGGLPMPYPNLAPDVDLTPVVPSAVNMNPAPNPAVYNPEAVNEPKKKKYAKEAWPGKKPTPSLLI
inactive: [1] 0.02 | [2] 0.04 | [3] -0.009 | [4] -0.017 | [5] 0.025

PPP2R5C isoform 5 (UniProt Q13362)
inactive: [1] 0.002 | [2] 0.049 | [3] 0.019 | [4] 0.022 | [5] 0.011

PRMT8 (UniProt Q9NR22)
inactive: [1] 0.067 | [2] -0.157 | [3] -0.018 | [4] -0.017 | [5] 0.002

PTGR2 (UniProt Q8N8N7)
Sequence of UniProt Q8N8N7 (Q8N8N7 whole entry, looked up): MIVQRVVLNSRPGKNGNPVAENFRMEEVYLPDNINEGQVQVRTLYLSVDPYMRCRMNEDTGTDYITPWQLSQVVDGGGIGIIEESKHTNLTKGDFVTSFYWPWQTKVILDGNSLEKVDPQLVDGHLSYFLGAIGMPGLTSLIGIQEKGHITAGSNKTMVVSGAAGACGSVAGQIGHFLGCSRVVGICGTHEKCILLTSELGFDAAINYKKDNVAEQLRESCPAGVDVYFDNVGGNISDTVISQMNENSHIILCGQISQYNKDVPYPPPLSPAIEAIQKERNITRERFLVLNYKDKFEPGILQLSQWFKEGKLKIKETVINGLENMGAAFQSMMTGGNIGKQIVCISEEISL
inactive: [1] -0.083 | [3] -0.002 | [4] 0.11 | [5] -0.005
active: [2] 0.656

PELO (UniProt Q9BRX2)
Sequence of UniProt Q9BRX2 (Q9BRX2 whole entry, looked up): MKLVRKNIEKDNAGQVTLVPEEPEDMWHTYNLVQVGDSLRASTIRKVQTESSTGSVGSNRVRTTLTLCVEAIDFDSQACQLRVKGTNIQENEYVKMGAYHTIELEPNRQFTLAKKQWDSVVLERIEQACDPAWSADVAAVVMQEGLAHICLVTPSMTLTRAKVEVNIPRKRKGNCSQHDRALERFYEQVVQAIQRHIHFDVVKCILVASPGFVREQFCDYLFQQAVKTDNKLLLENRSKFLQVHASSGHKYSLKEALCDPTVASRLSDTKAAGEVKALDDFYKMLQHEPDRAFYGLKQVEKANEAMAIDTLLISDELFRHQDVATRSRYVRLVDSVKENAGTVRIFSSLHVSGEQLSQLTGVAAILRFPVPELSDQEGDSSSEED
inactive: [1] 0.021 | [3] 0.058 | [4] 0.02 | [5] 0.006
active: [2] -0.495

PRKCSH (UniProt K7ELL7)
inactive: [1] 0.132 | [2] 0.109 | [3] 0.016 | [4] 0.016 | [5] -0.097

PUF60 isoform 2 (UniProt Q9UHX1)
Sequence of UniProt Q9UHX1 (Q9UHX1 whole entry, looked up): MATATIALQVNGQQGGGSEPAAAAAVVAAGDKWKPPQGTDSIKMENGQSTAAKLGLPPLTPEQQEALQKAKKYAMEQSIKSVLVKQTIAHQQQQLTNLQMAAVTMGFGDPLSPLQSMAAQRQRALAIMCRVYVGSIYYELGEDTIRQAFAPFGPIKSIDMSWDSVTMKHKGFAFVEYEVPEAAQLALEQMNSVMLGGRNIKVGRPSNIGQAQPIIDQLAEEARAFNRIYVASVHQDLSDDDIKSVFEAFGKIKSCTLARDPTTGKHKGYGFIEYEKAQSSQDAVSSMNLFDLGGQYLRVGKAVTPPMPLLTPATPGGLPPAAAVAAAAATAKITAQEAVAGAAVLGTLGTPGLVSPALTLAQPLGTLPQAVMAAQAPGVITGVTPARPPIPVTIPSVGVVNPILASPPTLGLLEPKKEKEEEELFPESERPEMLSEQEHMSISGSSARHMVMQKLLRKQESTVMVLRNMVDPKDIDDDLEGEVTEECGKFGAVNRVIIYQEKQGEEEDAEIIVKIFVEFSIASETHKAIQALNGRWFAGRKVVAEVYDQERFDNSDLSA
inactive: [1] -0.061 | [2] 0.23 | [3] 0.075 | [4] 0.026 | [5] 0.027

PFAS (UniProt O15067)
inactive: [1] 0.029 | [3] 0.022 | [4] 0.031 | [5] 0.016
active: [2] -0.272

PRKACA (UniProt P17612)
inactive: [1] -0.114 | [2] 0.007 | [3] -0.02 | [4] 0.033 | [5] 0.03

PUS1 (UniProt Q9Y606)
Sequence of UniProt Q9Y606 (Q9Y606 whole entry, looked up): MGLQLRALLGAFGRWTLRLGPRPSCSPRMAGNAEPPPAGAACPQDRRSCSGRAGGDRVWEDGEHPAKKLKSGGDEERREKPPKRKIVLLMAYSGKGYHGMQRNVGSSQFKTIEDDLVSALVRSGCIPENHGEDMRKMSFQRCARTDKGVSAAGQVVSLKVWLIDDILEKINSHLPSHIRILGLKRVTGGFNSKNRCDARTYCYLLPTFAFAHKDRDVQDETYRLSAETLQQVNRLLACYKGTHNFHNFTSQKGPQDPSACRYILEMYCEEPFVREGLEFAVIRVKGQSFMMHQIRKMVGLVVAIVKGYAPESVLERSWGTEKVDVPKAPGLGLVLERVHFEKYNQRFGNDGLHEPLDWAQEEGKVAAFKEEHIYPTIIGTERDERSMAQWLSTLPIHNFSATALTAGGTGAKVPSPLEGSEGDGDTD
inactive: [1] 0.04 | [3] 0.041 | [4] -0.013 | [5] -0.022
active: [2] -0.321

PIK3C3 (UniProt Q8NEB9)
inactive: [1] -0.04 | [2] -0.066 | [3] 0.037 | [4] 0.019 | [5] -0.014

PI4KB (UniProt Q9UBF8)
inactive: [1] -0.085 | [2] -0.132 | [3] 0.151 | [4] -0.044 | [5] 0.184

PHACTR4 isoform 2 (UniProt Q8IZ21)
inactive: [1] 0.025 | [2] 0.014 | [3] 0.01 | [4] 0.009 | [5] -0.024

PRKAR2B (UniProt P31323)
Sequence of UniProt P31323 (P31323 whole entry, looked up): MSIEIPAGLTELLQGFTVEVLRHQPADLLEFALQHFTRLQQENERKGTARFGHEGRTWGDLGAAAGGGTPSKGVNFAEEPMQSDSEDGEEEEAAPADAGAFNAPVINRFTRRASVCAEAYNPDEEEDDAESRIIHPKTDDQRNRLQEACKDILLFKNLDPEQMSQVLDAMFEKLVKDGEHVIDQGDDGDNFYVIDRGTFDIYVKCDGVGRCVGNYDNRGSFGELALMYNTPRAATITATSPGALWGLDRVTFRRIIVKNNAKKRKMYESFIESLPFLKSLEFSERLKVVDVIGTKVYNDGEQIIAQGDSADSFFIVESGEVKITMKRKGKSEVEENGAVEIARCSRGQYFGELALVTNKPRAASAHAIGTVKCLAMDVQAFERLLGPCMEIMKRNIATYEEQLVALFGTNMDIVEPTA
inactive: [1] 0.014 | [2] -0.093 | [3] 0.009 | [4] 0.025 | [5] -0.055

PDE4DIP (UniProt E9PS60)
inactive: [1] 0.002 | [2] -0.157 | [3] 0.082 | [4] 0.039 | [5] 0.103

PHKB isoform 3 (UniProt Q93100)
inactive: [1] -0.023 | [3] 0.07 | [4] 0.016 | [5] 0.023
active: [2] -0.288

PGRMC1 (UniProt O00264)
Sequence of UniProt O00264 (O00264 whole entry, looked up): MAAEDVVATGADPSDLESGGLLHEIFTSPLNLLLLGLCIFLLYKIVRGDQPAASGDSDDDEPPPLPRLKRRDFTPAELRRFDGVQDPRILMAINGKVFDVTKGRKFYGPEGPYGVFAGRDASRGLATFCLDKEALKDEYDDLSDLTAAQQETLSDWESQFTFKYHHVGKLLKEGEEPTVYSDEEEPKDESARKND
inactive: [1] -0.018 | [2] 0.113 | [3] 0.017 | [4] 0.014 | [5] -0.02

PRKAB2 (UniProt O43741)
Sequence of UniProt O43741 (O43741 whole entry, looked up): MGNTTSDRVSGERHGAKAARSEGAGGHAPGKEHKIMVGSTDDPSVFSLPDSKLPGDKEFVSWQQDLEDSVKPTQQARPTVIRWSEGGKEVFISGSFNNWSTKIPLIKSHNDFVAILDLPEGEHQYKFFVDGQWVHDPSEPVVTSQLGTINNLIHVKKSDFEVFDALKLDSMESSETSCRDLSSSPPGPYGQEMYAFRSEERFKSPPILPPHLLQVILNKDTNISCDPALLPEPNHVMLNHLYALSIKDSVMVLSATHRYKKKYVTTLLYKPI
inactive: [1] -0.006 | [2] -0.009 | [3] 0.111 | [4] 0.096 | [5] 0.013

PPIE (UniProt Q9UNP9)
Sequence of UniProt Q9UNP9 (Q9UNP9 whole entry, looked up): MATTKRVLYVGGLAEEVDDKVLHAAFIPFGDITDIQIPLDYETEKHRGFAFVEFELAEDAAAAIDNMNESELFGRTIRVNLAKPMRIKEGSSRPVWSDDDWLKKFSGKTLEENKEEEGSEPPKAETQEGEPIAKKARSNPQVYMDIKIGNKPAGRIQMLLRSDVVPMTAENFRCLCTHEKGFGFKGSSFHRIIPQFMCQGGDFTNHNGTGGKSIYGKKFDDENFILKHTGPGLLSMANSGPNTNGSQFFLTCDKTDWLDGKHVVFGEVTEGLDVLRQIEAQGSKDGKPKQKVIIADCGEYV
inactive: [1] 0.024 | [2] 0.096 | [3] 0.035 | [4] -0.045 | [5] -0.036

PRKRA (UniProt O75569)
inactive: [1] 0.023 | [3] -0.022 | [4] 0.024 | [5] 0.041
active: [2] -0.773

PRMT5 (UniProt O14744)
inactive: [1] 0.012 | [2] 0.013 | [3] -0.037 | [4] 0.001 | [5] 0.013

PRIM2 (UniProt P49643)
inactive: [1] -0.008 | [3] 0.09 | [4] 0 | [5] 0.003
active: [2] -0.296

PTPN7 isoform 3 (UniProt P35236)
inactive: [1] 0.031 | [3] 0.01 | [4] -0.044 | [5] -0.008
active: [2] -0.491

PUF60 (UniProt Q9UHX1)
inactive: [1] -0.007 | [2] 0.15 | [3] -0.029 | [4] 0.002 | [5] 0.002

PPP4R2 (UniProt Q9NY27)
inactive: [1] -0.007 | [2] -0.053 | [3] -0.016 | [4] 0.023 | [5] -0.001
